Experimental data reported in the OligoGym collection.
Note: reference of the scale not given here.

The sequences below were run against CTCFL (assay: pooled miR-30 sensor sort-seq; sequence = guide strand). Conditions: shRNA.
For TTTAGAAGTTGCTTCTGTCGGA, the sensor-assay potency score (higher = more potent) was 0.605.
With TTATTTTCTAGTCTAATCTAGT the sensor-assay potency score (higher = more potent) was -0.371.
TTTATGTTTCTTCTCACTCTGC showed a sensor-assay potency score (higher = more potent) of -0.0954.
With TATCCTGCAACTCCACAGCTTC the sensor-assay potency score (higher = more potent) was -1.14.

What follows are sequences tested against CTDSP1 in the same assay as above. Conditions: shRNA.
TATTGGACTGGGGTCTTAGGGA was tested, and the sensor-assay potency score (higher = more potent) was -0.481.
TCGATGACCACGCAGATCTTGT gave a sensor-assay potency score (higher = more potent) of -1.32.
Work on TTTGAAGGCACTGACACGGGGC yielded a sensor-assay potency score (higher = more potent) of 0.517.
TTCACTGGCTTGAAGGAGCTGT gave a sensor-assay potency score (higher = more potent) of 0.427.
For TTGTCCAGGATGAGCACCCGCC, the sensor-assay potency score (higher = more potent) was -0.921.
TAGACCTGGTGGACCACCCCAT showed a sensor-assay potency score (higher = more potent) of -0.5.
With TACAGCATTGTCTGGATGGAAG the sensor-assay potency score (higher = more potent) was -1.6.
In the case of TCCAGGTCGATGACCACGCAGA, the sensor-assay potency score (higher = more potent) is reported as -1.79.
TTGGACTGGGGTCTTAGGGATG showed a sensor-assay potency score (higher = more potent) of -1.55.
TACACGTCGTCCACACGGCTGA was tested, and the sensor-assay potency score (higher = more potent) was -0.19.
TGAGCACTGAGTACACGTCGTC showed a sensor-assay potency score (higher = more potent) of -0.158.
TTGTTCACTGGCTTGAAGGAGC was tested, and the sensor-assay potency score (higher = more potent) was -0.757.

What follows are sequences tested against CTHRC1 in the same assay as above. Conditions: shRNA.
With ATGAACTCCATGAACACTGCTT the sensor-assay potency score (higher = more potent) was 0.166.
With TTGAATGTGAAATACCAACGCT the sensor-assay potency score (higher = more potent) was -0.453.
TAAATTATAGCTTCAATGGGAA was tested, and the sensor-assay potency score (higher = more potent) was -0.0923.
TCTTTGTAAATGTACACTCCGC showed a sensor-assay potency score (higher = more potent) of -0.893.
In the case of TAGCAACATCCACTAATCCAGC, the sensor-assay potency score (higher = more potent) is reported as -1.03.
Work on TTTGTAAATGTACACTCCGCAA yielded a sensor-assay potency score (higher = more potent) of -1.33.
ATAAATTATAGCTTCAATGGGA showed a sensor-assay potency score (higher = more potent) of 0.0197.
TTAGAGCACTATTTGAACGCAT was tested, and the sensor-assay potency score (higher = more potent) was -0.079.
TAGAGCACTATTTGAACGCATC showed a sensor-assay potency score (higher = more potent) of -1.21.
Work on TAATTCAATGAACTCCATGAAC yielded a sensor-assay potency score (higher = more potent) of -1.24.

What follows are sequences tested against CTLA4 in the same assay as above. Conditions: shRNA.
In the case of TCATCTAGGAAGGTCAACTCAT, the sensor-assay potency score (higher = more potent) is reported as -0.426.
Work on TTTCTTTAGCATTTTGCTCAAA yielded a sensor-assay potency score (higher = more potent) of -0.998.
Sequence TTAGCAATTACATAAATCTGGG has a sensor-assay potency score (higher = more potent) of -0.222.
In the case of TTCACTTGATTTCCACTGGAGG, the sensor-assay potency score (higher = more potent) is reported as -0.709.
With TTGCTTTGCAGAAGACAGGGAT the sensor-assay potency score (higher = more potent) was 0.337.
Sequence TACATGAGCTCCACCTTGCAGA has a sensor-assay potency score (higher = more potent) of -0.733.
Sequence TTGCAGATGTAGAGTCCCGTGT has a sensor-assay potency score (higher = more potent) of -0.673.
Work on TTTAGCAATTACATAAATCTGG yielded a sensor-assay potency score (higher = more potent) of 0.216.
ATCAATTACATAAATCTGGGTT was tested, and the sensor-assay potency score (higher = more potent) was -0.149.
Work on TGGATCAATTACATAAATCTGG yielded a sensor-assay potency score (higher = more potent) of -0.489.
TAAATCTGGGTTCCGTTGCCTA showed a sensor-assay potency score (higher = more potent) of -0.995.
Work on TAGCAATTACATAAATCTGGGT yielded a sensor-assay potency score (higher = more potent) of -0.226.
Work on TTGGATAGTGAGGTTCACTTGA yielded a sensor-assay potency score (higher = more potent) of 0.333.
Sequence TACTCACACACAAAGCTGGCGA has a sensor-assay potency score (higher = more potent) of 0.197.
